The source made the active and inactive calls. How the source made its calls: active means hit-call score of the fitted dose curve at least 0.9, where 1 is the maximum; inactive means score below 0.9.

Common to all, as to settings: mRNA level, 48 h; actives raise or lower the signal
Read-out in assay [1]: Fatty acid synthase (Homo sapiens) (UniProt P49327)
Briefly: LTEA_HepaRG_FASN: Life Technologies and Expression Analysis (LTEA) Assay for Fatty Acid Synthase (FASN) using HepaRG (AID 2283448). In short, it runs like this: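 In human HepaRG cultures, 48 h chemical exposure (up to 100 uM, 0.5% DMSO) preceded TaqMan qRT-PCR of FASN.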

Read-out in assay [2]: Cyclin Dependent Kinase Inhibitor 1A (CDKN1A), CDKN1A (gene 1026)
Briefly: LTEA_HepaRG_CDKN1A: Life Technologies and Expression Analysis (LTEA) Assay for Cyclin Dependent Kinase Inhibitor 1A (CDKN1A) using HepaRG (AID 2283450). In short, it runs like this:
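Cryopreserved HepaRG cells were plated and cultured 48 h, then switched to serum-free induction medium. Chemicals (eight half-log concentrations, top 100 uM, 0.5% DMSO) were applied for 48 h. Lysates underwent qRT-PCR for CDKN1A with housekeeping normalization.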

Read-out in assay [3]: Cyclin D1 (CCND1), CCND1 (gene 595)
Briefly: LTEA_HepaRG_CCND1: Life Technologies and Expression Analysis (LTEA) Assay for Cyclin D1 (CCND1) using HepaRG (AID 2283451).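 On AC50: TaqMan qRT-PCR transcript level normalised to ACTB GAPDH and POLR2A housekeeping genes.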 In short, it runs like this: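 Human liver HepaRG line; 48 h dosing, 8 conc. ≤100 uM, 0.5% DMSO; TaqMan qRT-PCR mRNA, 3 housekeeping genes; bidirectional curve fit vs DMSO.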

Read-out in assay [4]: catalase (CAT), CAT (gene 847)
Briefly: LTEA_HepaRG_CAT: Life Technologies and Expression Analysis (LTEA) Assay for catalase (CAT) using HepaRG (AID 2283452). In short, it runs like this:
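Expression of CAT was quantified by TaqMan qRT-PCR with ACTB/GAPDH/POLR2A normalization after 48 h chemical exposure of HepaRG. Eight-point half-log series, top 100 uM, in 0.5% DMSO; gain or loss fitted against vehicle.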

Read-out in assay [5]: flavin-containing dimethylaniline monooxygenases 3 (FMO3), FMO3 (gene 2328)
In words: LTEA_HepaRG_FMO3: Life Technologies and Expression Analysis (LTEA) Assay for flavin-containing dimethylaniline monooxygenases 3 (FMO3) using HepaRG (AID 2283453). In short, it runs like this:
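Eight-point concentration-response in serum-free HepaRG cultures (top 100 uM, 0.5% DMSO, 48 h). Read-out: FMO3 mRNA level normalized to three endogenous control genes, fitted bidirectionally versus vehicle.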

Read-out in assay [6]: Cytochrome P450 (CYP1A1), CYP1A1 (gene 1543)
Briefly: LTEA_HepaRG_CYP1A1: Life Technologies and Expression Analysis (LTEA) Assay for Cytochrome P450 (CYP1A1) using HepaRG (AID 2283454). Put shortly:
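Induction of CYP1A1 mRNA in a human hepatic cell line was measured 48 h after dosing, with 1 mM phenobarbital as induction positive control and 0.5% DMSO vehicle as baseline for bidirectional curve fitting.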

Read-out in assay [7]: CFLAR gene, CFLAR (gene 8837)
Briefly: LTEA_HepaRG_CFLAR: Life Technologies and Expression Analysis (LTEA) Assay for CFLAR gene using HepaRG (AID 2283455). In short, it runs like this:
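Transcript level by qRT-PCR (normalized to ACTB, GAPDH and POLR2A) after 48 h chemical exposure of HepaRG cells, top concentration 100 uM with half-log steps, 0.5% DMSO vehicle, duplicates; fitted bidirectionally against DMSO baseline.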

Read-out in assay [8]: Forkhead box O1 (FOXO1), FOXO1 (gene 2308)
In words: LTEA_HepaRG_FOXO1: Life Technologies and Expression Analysis (LTEA) Assay for Forkhead box O1 (FOXO1) using HepaRG (AID 2283456). Put shortly:
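FOXO1 transcript quantified by qRT-PCR after 48 h chemical exposure (top 100 uM, half-log steps, 0.5% DMSO) of HepaRG cells, housekeeping-normalized (ACTB/GAPDH/POLR2A). Changes fitted in both directions relative to vehicle.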

Read-out in assay [9]: growth arrest and DNA damage 45 (GADD45A), GADD45A (gene 1647)
In words: LTEA_HepaRG_GADD45A: Life Technologies and Expression Analysis (LTEA) Assay for growth arrest and DNA damage 45 (GADD45A) using HepaRG (AID 2283458). In short, it runs like this:
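Eight-point concentration-response in HepaRG cells: 48 h chemical exposure, 0.5% DMSO vehicle, top dose 100 uM. Normalized qRT-PCR mRNA readout with bidirectional fitting relative to DMSO.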

Read-out in assay [10]: Forkhead box O3 (FOXO3), FOXO3 (gene 2309)
Briefly: LTEA_HepaRG_FOXO3: Life Technologies and Expression Analysis (LTEA) Assay for Forkhead box O3 (FOXO3) using HepaRG (AID 2283459). In short, it runs like this: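 FOXO3 transcript measured by qRT-PCR (normalized to ACTB, GAPDH, POLR2A) after 48 h exposure of HepaRG cells in serum-free induction medium. Duplicates, eight half-log concentrations up to 100 uM, 0.5% DMSO; gain or loss fitted against DMSO.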

Read-out in assay [11]: ABC Transporter (ABCB1), ABCB1 (gene 5243)
In words: LTEA_HepaRG_ABCB1: Life Technologies and Expression Analysis (LTEA) Assay for ABC Transporter (ABCB1) using HepaRG (AID 2283460). Put shortly: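 ABCB1 transcript level measured by TaqMan qRT-PCR against three housekeeping genes after 48 h chemical exposure of differentiated HepaRG cells. Top concentration 100 uM, half-log steps, eight points, 0.5% DMSO vehicle; bidirectional fit relative to DMSO.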

Read-out in assay [12]: growth arrest and DNA damage 45 (GADD45B), GADD45B (gene 4616)
In words: LTEA_HepaRG_GADD45B: Life Technologies and Expression Analysis (LTEA) Assay for growth arrest and DNA damage 45 (GADD45B) using HepaRG (AID 2283461). In short, it runs like this: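 Values are bidirectional concentration-response fits against 0.5% DMSO controls. Underlying data: qRT-PCR mRNA levels in human HepaRG liver cells treated 48 h in serum-free induction medium, eight concentrations topping at 100 uM.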

Read-out in assay [13]: ABC Transporter (ABCC3), ABCC3 (gene 8714)
In words: LTEA_HepaRG_ABCC3: Life Technologies and Expression Analysis (LTEA) Assay for ABC Transporter (ABCC3) using HepaRG (AID 2283462). Put shortly: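 Differentiated HepaRG liver cells receive test chemicals at eight concentrations (max 100 uM) for 48 h. Expression of ABCC3 is quantified by qRT-PCR against ACTB, GAPDH and POLR2A, and activity is fitted in both directions against the DMSO control.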

Read-out in assay [14]: ABC Transporter (ABCB11), ABCB11 (gene 8647)
Briefly: LTEA_HepaRG_ABCB11: Life Technologies and Expression Analysis (LTEA) Assay for ABC Transporter (ABCB11) using HepaRG (AID 2283463). In short, it runs like this:
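ABCB11 transcript levels quantified by TaqMan qRT-PCR against three housekeeping genes after 48 h chemical exposure of HepaRG cultures. Concentrations up to 100 uM in half-log steps, 0.5% DMSO vehicle; both induction and suppression scored.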

Read-out in assay [15]: ABC Transporter (ABCC2), ABCC2 (gene 1244)
Briefly: LTEA_HepaRG_ABCC2: Life Technologies and Expression Analysis (LTEA) Assay for ABC Transporter (ABCC2) using HepaRG (AID 2283464). In short, it runs like this:
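Gene expression of ABCC2 was determined by qRT-PCR in HepaRG cells exposed 48 h to chemicals (highest 100 uM, half-log dilutions). Activity was fitted in both directions relative to 0.5% DMSO vehicle.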

Read-out in assay [16]: Broad substrate specificity ATP-binding cassette transporter ABCG2 (Homo sapiens) (UniProt Q9UNQ0)
In words: LTEA_HepaRG_ABCG2: Life Technologies and Expression Analysis (LTEA) Assay for ABC Transporter (ABCG2) using HepaRG (AID 2283465). Put shortly:
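ABCG2 transcript was quantified by TaqMan qRT-PCR against three housekeeping genes in HepaRG cells. Cells were treated in duplicate for 48 h across an 8-point half-log series up to 100 uM, with 0.5% DMSO vehicle. Gain or loss versus DMSO was fit.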

Read-out in assay [17]: ATP-citrate lyase (ACLY), ACLY (gene 47)
Briefly: LTEA_HepaRG_ACLY: Life Technologies and Expression Analysis (LTEA) Assay for ATP-citrate lyase (ACLY) using HepaRG (AID 2283466). Put shortly: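 ACLY mRNA quantified by qRT-PCR on Fluidigm arrays against three housekeeping genes, after 48 h chemical treatment of HepaRG cells (top concentration 100 uM, half-log steps, 0.5% DMSO vehicle). Up- or down-regulation fitted relative to DMSO.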

Read-out in assay [18]: Peroxisomal acyl-coenzyme A oxidase 1 (ACOX1) gene, ACOX1 (gene 51)
In words: LTEA_HepaRG_ACOX1: Life Technologies and Expression Analysis (LTEA) Assay for Peroxisomal acyl-coenzyme A oxidase 1 (ACOX1) gene using HepaRG (AID 2283467). In short, it runs like this:
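ACOX1 transcript levels were quantified by TaqMan qRT-PCR against three housekeeping genes after 48 h chemical exposure of differentiated human HepaRG cells. Exposure used eight half-log steps topping at 100 uM, 0.5% DMSO vehicle, in duplicate. Bidirectional curve fits were made relative to DMSO.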

Read-out in assay [19]: Cyclin D2 (CCND2), CCND2 (gene 894)
Briefly: LTEA_HepaRG_CCND2: Life Technologies and Expression Analysis (LTEA) Assay for Cyclin D2 (CCND2) using HepaRG (AID 2283449). Put shortly:
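CCND2 transcript levels, quantified by qRT-PCR and normalised to three housekeeping genes, were fitted bidirectionally against 0.5% DMSO. HepaRG cultures were dosed 48 h in duplicate with an 8-point half-log series up to 100 uM.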

Chain of Broad substrate specificity ATP-binding cassette transporter ABCG2 (Homo sapiens) (Q9UNQ0 whole entry, looked up): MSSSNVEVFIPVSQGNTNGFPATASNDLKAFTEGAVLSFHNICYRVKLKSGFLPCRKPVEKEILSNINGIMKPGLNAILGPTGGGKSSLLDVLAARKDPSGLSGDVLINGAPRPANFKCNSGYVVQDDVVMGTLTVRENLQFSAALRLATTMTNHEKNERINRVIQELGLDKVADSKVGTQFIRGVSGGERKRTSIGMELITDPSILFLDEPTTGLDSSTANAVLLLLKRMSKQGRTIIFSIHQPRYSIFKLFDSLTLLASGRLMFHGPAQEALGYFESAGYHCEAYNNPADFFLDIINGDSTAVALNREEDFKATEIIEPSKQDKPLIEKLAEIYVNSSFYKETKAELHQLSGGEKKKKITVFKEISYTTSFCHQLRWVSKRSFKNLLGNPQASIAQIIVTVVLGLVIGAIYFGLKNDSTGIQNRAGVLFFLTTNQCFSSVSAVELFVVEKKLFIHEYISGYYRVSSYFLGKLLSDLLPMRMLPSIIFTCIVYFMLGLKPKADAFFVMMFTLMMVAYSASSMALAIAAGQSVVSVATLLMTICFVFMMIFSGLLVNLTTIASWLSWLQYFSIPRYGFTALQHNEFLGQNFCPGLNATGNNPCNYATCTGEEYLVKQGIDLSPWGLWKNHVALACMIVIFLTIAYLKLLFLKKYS
Chain of Fatty acid synthase (Homo sapiens) (P49327 whole entry, looked up): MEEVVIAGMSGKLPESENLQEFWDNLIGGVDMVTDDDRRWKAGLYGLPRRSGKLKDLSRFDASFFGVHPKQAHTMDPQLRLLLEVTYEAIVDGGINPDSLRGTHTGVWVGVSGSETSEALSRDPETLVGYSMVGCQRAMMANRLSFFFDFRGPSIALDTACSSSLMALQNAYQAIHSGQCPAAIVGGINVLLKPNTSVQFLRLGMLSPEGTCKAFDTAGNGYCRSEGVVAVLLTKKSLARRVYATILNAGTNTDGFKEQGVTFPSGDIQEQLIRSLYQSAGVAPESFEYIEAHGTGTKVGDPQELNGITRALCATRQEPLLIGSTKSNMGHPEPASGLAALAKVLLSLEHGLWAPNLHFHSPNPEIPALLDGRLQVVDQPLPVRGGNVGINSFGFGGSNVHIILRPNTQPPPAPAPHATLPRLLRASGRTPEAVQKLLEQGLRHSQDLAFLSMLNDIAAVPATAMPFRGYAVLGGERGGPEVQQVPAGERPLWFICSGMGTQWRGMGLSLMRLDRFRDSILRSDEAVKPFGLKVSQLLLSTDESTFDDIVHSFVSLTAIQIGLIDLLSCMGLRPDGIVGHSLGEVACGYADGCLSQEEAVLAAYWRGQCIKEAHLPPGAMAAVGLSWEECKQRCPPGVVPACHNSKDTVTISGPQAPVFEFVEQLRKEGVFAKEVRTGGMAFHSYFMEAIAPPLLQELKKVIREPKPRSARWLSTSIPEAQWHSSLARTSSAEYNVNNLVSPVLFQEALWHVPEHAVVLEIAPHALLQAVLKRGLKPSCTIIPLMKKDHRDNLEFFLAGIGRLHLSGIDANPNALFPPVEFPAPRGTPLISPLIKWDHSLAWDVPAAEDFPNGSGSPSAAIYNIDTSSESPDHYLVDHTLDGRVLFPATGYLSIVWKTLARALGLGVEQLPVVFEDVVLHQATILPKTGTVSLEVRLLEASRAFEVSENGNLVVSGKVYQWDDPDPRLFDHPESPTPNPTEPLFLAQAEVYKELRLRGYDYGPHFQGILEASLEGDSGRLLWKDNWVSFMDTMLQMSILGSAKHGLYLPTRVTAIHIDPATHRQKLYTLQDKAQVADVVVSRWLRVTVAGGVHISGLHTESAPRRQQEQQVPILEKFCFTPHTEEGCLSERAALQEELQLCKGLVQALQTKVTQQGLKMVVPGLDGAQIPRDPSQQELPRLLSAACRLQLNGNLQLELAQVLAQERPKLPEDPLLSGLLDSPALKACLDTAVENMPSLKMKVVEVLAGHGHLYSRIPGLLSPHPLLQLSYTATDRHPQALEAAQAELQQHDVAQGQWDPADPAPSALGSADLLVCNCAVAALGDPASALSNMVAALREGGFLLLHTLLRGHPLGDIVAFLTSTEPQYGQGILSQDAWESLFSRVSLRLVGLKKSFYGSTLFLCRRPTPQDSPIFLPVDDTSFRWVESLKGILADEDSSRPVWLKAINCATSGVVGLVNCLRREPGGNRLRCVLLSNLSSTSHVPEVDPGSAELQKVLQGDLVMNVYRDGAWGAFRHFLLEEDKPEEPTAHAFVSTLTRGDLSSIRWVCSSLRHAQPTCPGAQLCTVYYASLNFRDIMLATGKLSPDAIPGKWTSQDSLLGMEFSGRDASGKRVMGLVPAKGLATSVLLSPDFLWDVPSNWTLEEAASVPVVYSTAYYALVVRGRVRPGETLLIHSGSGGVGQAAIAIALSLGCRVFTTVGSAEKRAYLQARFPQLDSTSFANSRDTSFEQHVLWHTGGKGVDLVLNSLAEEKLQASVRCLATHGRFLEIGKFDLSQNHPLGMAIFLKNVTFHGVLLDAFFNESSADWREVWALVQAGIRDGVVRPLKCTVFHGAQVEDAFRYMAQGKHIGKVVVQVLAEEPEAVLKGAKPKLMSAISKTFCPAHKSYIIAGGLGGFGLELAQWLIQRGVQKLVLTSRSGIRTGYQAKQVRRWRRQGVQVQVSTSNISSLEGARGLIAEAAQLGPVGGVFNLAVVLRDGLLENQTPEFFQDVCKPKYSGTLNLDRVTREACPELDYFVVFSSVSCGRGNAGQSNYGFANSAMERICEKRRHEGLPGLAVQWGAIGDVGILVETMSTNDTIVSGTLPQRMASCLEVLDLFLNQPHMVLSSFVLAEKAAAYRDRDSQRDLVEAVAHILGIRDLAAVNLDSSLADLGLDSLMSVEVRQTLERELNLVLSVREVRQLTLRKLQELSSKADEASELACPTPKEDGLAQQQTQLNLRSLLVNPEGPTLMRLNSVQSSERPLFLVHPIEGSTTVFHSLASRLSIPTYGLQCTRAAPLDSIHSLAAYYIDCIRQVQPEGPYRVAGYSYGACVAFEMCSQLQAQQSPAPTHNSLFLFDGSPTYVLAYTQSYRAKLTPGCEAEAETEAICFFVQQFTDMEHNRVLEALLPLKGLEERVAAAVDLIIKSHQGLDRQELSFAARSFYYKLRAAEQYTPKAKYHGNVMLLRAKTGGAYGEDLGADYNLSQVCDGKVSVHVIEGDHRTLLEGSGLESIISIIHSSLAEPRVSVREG

As usually defined, the AC50 is the concentration giving half of the maximal activity seen. In the case of `CCCCOC(=O)[C@@H](C)Oc1ccc(Oc2ccc(C#N)cc2F)cc1`, the compound was classed as inactive in assay [1], in [2], in assay [3], in assay [4], in assay [5] and in [7]. The outcome in assay [8], in assay [9], in assay [10], in assay [11], in [12] and in assay [13] was inactive. Moreover, the outcome in assay [14], in [15], in assay [16] and in [17] was inactive. The values for the AC50 in [6] and in assay [18] were 23.3 µM (active) and 39.7 µM (active), respectively.

As to `O=c1ccc(=O)[nH][nH]1`, the compound was called inactive in assay [1], in assay [2], in assay [3], in [4], in assay [5] and in assay [6]. In addition, the result in [7], in assay [8], in assay [9], in [10], in [11] and in [12] was inactive. The call in [13], in assay [14], in [15], in assay [16], in [17] and in assay [18] was inactive.

Turning to `COP(=O)(OC)SCn1c(=O)oc2cc(Cl)cnc21`, the compound was called inactive in [1], in assay [2], in [4], in assay [5], in assay [7] and in assay [8]. The outcome in assay [10], in [11], in assay [12], in assay [13], in assay [15] and in [16] was inactive. The call in assay [17] and in assay [18] was inactive. The AC50 in [3] was 78.5 µM (active); in assay [6], 38.6 µM (active); in assay [9] it was 0.029 µM (active); in assay [14], 39.3 µM (active).

For the compound `CC(C)N(C(=O)SCC(Cl)=C(Cl)Cl)C(C)C`, the compound was classed as inactive in assay [1], in [2], in [3], in assay [4], in assay [5] and in [7]. In addition, the call in assay [8], in assay [9], in assay [10], in assay [11], in [12] and in assay [13] was inactive. For the same compound, the compound was classed as inactive in assay [14], in [15], in assay [16], in [17] and in assay [18]. For the same compound, the AC50 in [6] is 67.5 µM (active).

With `COP(=O)(OC)C(O)C(Cl)(Cl)Cl` (stereo not given), the result in [1], in assay [2], in [3], in assay [4], in assay [5] and in [7] was inactive. Moreover, the compound was called inactive in assay [8], in assay [10], in [11], in assay [12], in assay [13] and in assay [14]. Also, the outcome in [15], in [16], in assay [17] and in assay [18] was inactive. Moreover, the AC50 in [9] is 0.12 µM (active).

For the compound `CC1(C(=O)Nc2ccc(O)c(Cl)c2Cl)CCCCC1`, the outcome in assay [19], in assay [2], in assay [3], in assay [4], in assay [5] and in assay [7] was inactive. Moreover, the compound was called inactive in assay [8], in [9], in assay [10], in assay [11], in assay [12] and in assay [13]. Also, the outcome in [14], in [15], in assay [16], in [17] and in [18] was inactive. Also, in [6], the concentration at half-maximal activity (AC50) was 67.2 µM (active).

In the case of `CC(C1CC1)C(O)(Cn1cncn1)c1ccc(Cl)cc1` (stereo not given), the result in assay [1], in assay [2], in [3], in assay [4], in assay [7] and in assay [8] was inactive. Also, the compound was classed as inactive in assay [9], in assay [10], in [12], in assay [13], in [14] and in assay [15]. In addition, the compound was called inactive in assay [16] and in assay [18]. The concentration at half-maximal activity (AC50) is 77.7 µM (active) in [5], 17 µM (active) in assay [6], 13.1 µM (active) in assay [11] and 31.7 µM (active) in assay [17].

(Values after PubChem BioAssay (EPA / NIEHS).)
